40 compounds from PubChem BioAssay (NCI) can be followed below.

This is part of a sample that, as a whole, favours compounds with a hit. Of some 83,000 tested, about 20% had one in any assay.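 How to read the values: 0–100, growth inhibition (40 = 60% inhibited); 0, no net growth; -100 to 0, cell death (-40 = 40% of starting cells died; -100 = all dead).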 Calls of active or inactive are those of the source.

In this test the test system is HOP-62 NSCLC. Kind of test: NCI-60 one-dose screen, 48 h (100 = growth as untreated, 0 = no growth, -100 = all killed). The conditions noted are these: 10 µM unless noted. The procedure:
Growth inhibition of the HOP-62 human Non-Small Cell Lung tumor cell line is measured as a screen for anti-cancer activity. Cells are grown in 96 well plates and exposed to the test compound for 48 hours. Compounds are tested at a single concentration, which is 10^-5 M for most compounds. The reported endpoint is percent growth (GI% or GIPRCNT), where numbers from 0 - 100% represent growth inhibition, and numbers from -100% - 0 represent cell death. For example, a value of 40 represents 60% growth inhibition. A value of 0 means no net growth occurred over the course of the experiment. A value of -40 indicates 40% of cells at the beginning of the experiment died by the end of the experiment. A value of -100 means all cells are dead at the end of the experiment.
NCI-60 Human Tumor Cell Lines Screen was performed using the standard one-dose NCI protocol, which is described in more detail at https://dtp.cancer.gov/discovery_development/nci-60/default.htm.
Compounds with GIPRCNT values below 10 were considered active. Activity score was based on GIPRCNT using the following formula: […]
Score is 0 for GIPRCNT values of 100 or above, 50 for GIPRCNT values of 0, and 100 for GIPRCNT values of -100.
As for `O=C/C=C/c1ccc([N+](=O)[O-])cc1`, the growth was 104% (inactive).

As for `Cn1ccc(=Nc2ccc(NC(=O)c3ccc(N=c4ccn(C)c5ccc([N+](=O)[O-])cc45)cc3)cc2)cc1`, the growth is 52.6% (inactive).

For `O=C1C=CC(=O)N1c1ccc(O)cc1`, the growth is 104% (inactive).

Take `CCSc1nc2ccccc2o1`: the growth is 99.4% (inactive).

Take `CC(C)Nc1ccc(Nc2ccc(NC(C)C)cc2)cc1`: the growth is 76.4% (inactive).

As to `Cc1c(O)ccc(SC#N)c1C`, the growth was 100% (inactive).

As for `Cc1ccccc1N=C(N)Nc1ccccc1C` (tested in a mixture with another compound), the growth is 84.7% (inactive).

On to `COc1cccc2c1C(=O)c1c(O)c3c(c(O)c1C2=O)C[C@@](O)(C(=O)CO)C[C@@H]3OC1CC(OC(C)=O)C(OC(C)=O)C(C)O1` (stereo not given in full), for which the growth was -25.6% (active).

Take `O=C(CBr)c1ccc(OC(=O)c2ccccc2)cc1`: the growth was 99.9% (inactive).

Turning to `Cc1cc(N/N=C/c2ccccn2)nc2ccccc12`, the growth is 0.2% (active).

With `COC(=O)[C@]1(C)CCC[C@]2(C)c3ccc(C(C)C)cc3C(=O)[C@@H](Br)[C@@H]12`, the growth was 94.3% (inactive).

Take `Oc1c(Cl)cc(Cl)cc1C(c1cc(Cl)cc(Cl)c1O)C(Cl)(Cl)Cl`: the growth is -6.29% (active).

`O=[N+]([O-])c1ccc(C(Br)c2ccc([N+](=O)[O-])cc2)cc1`: the growth was 105% (inactive).

As for `CN=C(N)N/N=C(\c1ccccc1)c1ccc(Br)cc1`, the growth was 8.02% (active).

For the compound `CCCCCCCCCCCC[n+]1ccc(CCCCCCCCC)cc1`, the growth was -84.8% (active).

Turning to `CCCCC(C=O)(C=C=C(C)C)CC` (stereo not given), the growth was 120% (inactive).

For the compound `CCCCCCCCCCCC1=NCCCN1CCCC`, the growth was 94.6% (inactive).

On to `CC(CSc1n[nH]c(=S)s1)c1ccccc1` (stereo not given), for which the growth is 108% (inactive).

`Cc1nc([N+](=O)[O-])c(Sc2nncc(-c3ccccc3)n2)n1C`: the growth was 95.4% (inactive).

In the case of `OC(c1cc(C23CC4CC(CC(C4)C2)C3)nc2c(Cl)cc(Cl)cc12)C1CCCCN1` (stereo not given), the growth was -88.6% (active).

Turning to `Cn1c(-c2ccccc2)c(/C=C/C2=[N+](C)c3ccccc3C2(C)C)c2ccccc21`, the growth is 10.2% (inactive).

For the compound `CCOc1ccc(C(CN2CCOCC2)C(C)=O)cc1OC` (stereo not given), the growth was 104% (inactive).

`CC(=O)C1Cc2ccccc2C1=O` (stereo not given): the growth is 90.5% (inactive).

On to `CCCCCCCCCCCCCCCCCC[S+](C)CC` (stereo not given), for which the growth is 15.6% (inactive).

Consider `CC(C)c1ccc(C(=O)OC2CCCC2)cc1`, for which the growth was 93.1% (inactive).

With `CC(/C=N/NC(N)=S)Cc1ccc(C(C)C)cc1` (stereo not given), the growth was 89.1% (inactive).

On to `CCc1cccc(CC)c1N1C(=O)C=CC1=O`, for which the growth is 83.7% (inactive).

For the compound `Nc1cc(-c2ccccc2)ccc1O`, the growth was 122% (inactive).

In the case of `O=Nc1ccc2ccccc2c1O`, the growth was 95.2% (inactive).

As to `CCCCCCC1N=C(N)N=C(N)N1c1cccc(Cl)c1` (stereo not given), the growth was 34.6% (inactive).

Consider `Cc1cc(Br)c2nsnc2c1[N+](=O)[O-]`, for which the growth was 55.6% (inactive).

As to `O=C(OC12CC3CC(CC(C3)C1)C2)c1ccc(NCc2cc(O)ccc2O)cc1`, the growth is -55.7% (active).

As for `OC(Cc1cc(CC(O)(C(F)(F)F)C(F)(F)F)nc(CC(O)(C(F)(F)F)C(F)(F)F)c1)(C(F)(F)F)C(F)(F)F`, the growth is -37.3% (active).

On to `Oc1c(C(Nc2ccccc2)c2ccccc2)ccc2cccnc12` (stereo not given), for which the growth was 24.1% (inactive).

Regarding `CCOC(=O)c1c(C)[nH]c2ccc(O)cc12`, the growth is 107% (inactive).

Take `Cc1cc(I)nc2ccccc12`: the growth was 105% (inactive).

For `CCOC(=O)C1=C(C(=O)c2ccccc2)C(c2cccc([N+](=O)[O-])c2)C(C(=O)c2ccccc2)=C(C(=O)OCC)N1`, the growth is 93% (inactive).

As to `CN(C)CCN(C)CC(C)(C)C(=O)/C=C/c1ccc(Cl)c(Cl)c1`, the growth was -92.9% [100 µM] (active).

In the case of `CC(C)=C1C=C2CC[C@@H]3[C@](C)(CCC[C@@]3(C)C(=O)O)[C@H]2CC1`, the growth is 93.6% (inactive).

As for `NC(=Nc1nc(-c2ccccn2)cc2ccccc12)c1ccccn1`, the growth is 8.21% (active).
